Out of some 280,000 compounds screened, about 2,600 (0.93%) were called active. About 8% were inconclusive and are not listed. For the sample, actives were picked, then their nearest neighbours and some compounds at random. A number with no mark means an inactive call. The call rests on the fitted dose curve; in most records, active means well fitted curve in the direction sought with a large enough effect; inconclusive means small, poorly fitted or top-dose-only effect; inactive means flat fitted curve, though single readings scatter.
Assay: Counterscreen qHTS for Inhibitors of Tau Fibril Formation, Fluorescence Polarization; further: nearly all actives have a fitted effect of over 55% in size
Conditions: tau K18 P301L (four-repeat tau fragment) Alexa594 fluorescence, heparin fibrillization; series mostly up to 57.7 µM; activity change, negative = decrease: at the top concentration
Outline: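 Human K18 P301L tau (15 uM unlabeled plus 0.24 uM Alexa 594-labeled, final) in 100 mM sodium acetate pH 7 was mixed with compound and 20 uM heparin and incubated 6 hr at 37 C.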
On the % scale 0 is the no-effect control and ±100 the full control effect; potency means the concentration at half of the fitted maximal effect; tags describe the fitted curve by direction and shape or compound fluorescence and quenching.

SMILES | activity change, negative = decrease | Potency
NS(=O)(=O)c1ccc(Nc2nc(-c3ccccc3)cs2)cc1 | – | 15.8 µM [quencher] (active)
Cc1ccc(S(=O)(=O)NCc2nc3nc(C)cc(C)n3n2)cc1 | -11% | –
COc1ccc(CCNC(=O)c2ccc(-n3c(C)cc4c3CCCC4)cc2)cc1OC | -19% | –
O=C(CCn1ccc2cc(S(=O)(=O)N3CCCC3)ccc21)NCc1cccc(Cl)c1 | -25.8% | –
Cc1ccc(Nc2ccccc2N)cc1 | -26.2% | –
Cc1cc(C)c2oc(-c3cccc(NC(=O)c4cccc(F)c4)c3C)nc2c1 | -18.7% | –
Cc1ccc(-c2csc(-c3c[nH]c4ccccc34)n2)cc1 | – | 7.08 µM [quencher] (active)
Cc1cccc(OCCSc2nc3ccccc3n2CC(=O)N2CCCCC2)c1C | -7.58% | –
CCOc1ccccc1CNC(=O)Nc1cn(CC(C)C)c(=O)c2ccccc12 | -18.9% | –
COc1ccc(CNc2nc(-c3ccc(Cl)cc3)nn2C(=O)c2ccccc2)cc1 | -27.4% | –
Oc1ccc(CNc2ccccc2O)cc1 | – | 17.8 µM [quencher] (active)
CCOc1cc(C2C(C(=O)OC)=C(C)NC3=C2C(=O)c2ccccc23)ccc1O (stereo not given) | – | 17.8 µM [quencher] (active)
CCN(C(=O)Cn1cnc2sc(C)c(S(=O)(=O)N3CCN(c4ncccn4)CC3)c2c1=O)c1ccccc1F | -6.1% | –
O=C(Cn1cc(SCc2cccc(Cl)c2)c2ccccc21)N1CCCCC1 | -24.4% | –
Cc1cc(C)c(NC(=O)CN2C(=O)c3cccnc3Oc3ccc(Cl)cc32)c(C)c1 | -15.1% | –
COc1ccc(NC(=O)C(=O)NCC(=O)Nc2cccc(C(F)(F)F)c2)cc1 | 6.59% | –
CCOc1ccc(N(Cc2ccccc2)C(=O)c2nc(S(C)(=O)=O)ncc2Cl)cc1 | -10.3% | –
O=C(N/N=C/c1ccccn1)c1cccnc1 | -19.2% | –
COc1ccc(NC(=O)c2sc(N)nc2-c2ccccc2)cc1 | -10.4% | –
CCOc1cc(C2C(C(=O)OC(C)C)=C(C)NC3=C2C(=O)CCC3)cc([N+](=O)[O-])c1O (stereo not given) | -9.75% | –
Oc1ccc(/C=N/NC2=NCCCCC2)c(O)c1 | -10.3% | –
C=CCCC(=O)Nc1nc(C)c(-c2csc(Nc3ccc(Cl)cc3)n2)s1 | – | 12.6 µM [quencher] (active)
CCc1ccccc1NC(=O)N1CCN(C(=O)c2nsc3ccccc23)CC1 | -5.01% | –
COc1cccc(N2CCN(C(=O)CCCCCn3c(=O)[nH]c4ccccc4c3=O)CC2)c1 | -25.4% | –
O=C(CC1SC(=Nc2ccccc2)N(Cc2ccccn2)C1=O)Nc1cccc(Cl)c1 (stereo not given) | – | 10 µM [quencher] (active)

SMILES | activity change, negative = decrease | Potency
COc1cccc(NC(=S)N(CCc2c(C)[nH]c3ccccc23)Cc2ccco2)c1 | – | 12.6 µM [quencher] (active)
COc1ccc(-n2nc(C(=O)NCCc3ccc(Cl)cc3)c3c4ccccc4n(C)c3c2=O)cc1Cl | -6.96% | –
CCCCS(=O)(=O)c1oc(-c2cccs2)nc1S(=O)(=O)c1ccccc1 | -11% | –
O=C(CN1CCN(c2ccc(O)cc2)CC1)Nc1cc(S(=O)(=O)N2CCOCC2)ccc1Cl | -11.7% | –
COc1cccc(Nc2nc(N)c([N+](=O)[O-])c(NCc3ccco3)n2)c1 | – | 3.16 µM [quencher] (active)
COc1cc(OC)c(OC)cc1/C=C/c1nc2ccccc2c(=O)n1-c1ccc(Br)c(C)c1 | -24.9% | –
Cn1c(=O)c2c(nc(SCC(=O)Nc3ccc(F)cc3)n2Cc2ccccc2)n(C)c1=O | -23.1% | –
COc1ccc(S(=O)(=O)NC(C)C(=O)Nc2cccc([N+](=O)[O-])c2)cc1 (stereo not given) | -2.56% | –
COc1ccc(/C=N/N=C/c2c[nH]c(=O)c(C#N)c2Nc2ccccc2)cc1 | -20.6% | –
CN1CCN(C2(CNC(=O)COc3ccc(C(C)(C)C)cc3)CCCCC2)CC1 | -8.9% | –
O=C(Nc1ccccc1F)C(c1ccccc1)N1Cc2ccccc2C1=O (stereo not given) | -6.79% | –
O=C(O)c1cccc(S(=O)(=O)Nc2ccc(O)cc2Sc2nc3ccccc3s2)c1 | -11.3% | –
COc1ccc(N2CCN(c3ccc([N+](=O)[O-])cc3Cl)CC2)cc1 | -9.58% | –
COc1ccc(C)cc1NC(=O)NCc1ccccn1 | 2.13% | –
CCOc1cc(-c2cc(-c3ccc(OC)cc3)nc(N)c2C#N)ccc1O | -26% | –
Cc1oc(-c2ccccc2)nc1Cn1c(SCc2cccc(C(F)(F)F)c2)nc2cccnc21 | -22.8% | –
CCOC(=O)c1ccc(NC(=O)c2c(NCc3cccc(OC)c3)sc3c2CCC3)cc1 | -12.9% | –
Cc1ccc2[nH]cc(CCCN3C(=O)c4ccccc4C3=O)c2c1 | – | 25.1 µM [quencher] (active)
CCn1c(-c2cc(OC)ccc2OC)csc1=Nc1c(C)n(C)n(-c2ccccc2)c1=O | 1.14% | –
CCSc1ncnc2c(C#N)c3n(c12)CCCCC3 | -3.57% | –
Cc1ccc(-c2csc(NC(=O)c3cnccn3)n2)cc1C | 6.03% | –
CCNC(=O)N1c2ccccc2Sc2ccccc21 | 0.177% | –
CSc1nc(=O)c2c(n1C)NC(=O)CC2c1ccccc1OC(C)C (stereo not given) | 6.57% | –
O=C(N/N=C/c1sc(N2CCCCC2)nc1-c1cccs1)c1cccnc1 | – | 15.8 µM [quencher] (active)
CCC1=Nc2cc(C(=O)NCCCOC(C)C)ccc2Sc2ccc(C)cc21 | 3.29% | –

Reference: PubChem BioAssay AID1463 (National Center for Advancing Translational Sciences (NCATS), 2008)
